Whole data set: some 18,000 sequences, median “log2 normalized intensity” near 0.39, cut for the highest 2% near 6.6. Shown is part of a subset that was picked to be rich in the highest values.
These sequences were tested against T1, HNF4alpha2 (COS-7 nuclear extract) (Homo sapiens, UniProt P41235 1-474) (assay: protein-binding microarray; COS-7 nuclear extract on double-stranded Agilent 4x180k PBM; binding buffer, salt, pH and temperature not given in the material; high values mean tight binding). Conditions: chain copies: 2; label: 3' end of strand 1 on the slide; dsDNA, one strand shown.
T1 sequence: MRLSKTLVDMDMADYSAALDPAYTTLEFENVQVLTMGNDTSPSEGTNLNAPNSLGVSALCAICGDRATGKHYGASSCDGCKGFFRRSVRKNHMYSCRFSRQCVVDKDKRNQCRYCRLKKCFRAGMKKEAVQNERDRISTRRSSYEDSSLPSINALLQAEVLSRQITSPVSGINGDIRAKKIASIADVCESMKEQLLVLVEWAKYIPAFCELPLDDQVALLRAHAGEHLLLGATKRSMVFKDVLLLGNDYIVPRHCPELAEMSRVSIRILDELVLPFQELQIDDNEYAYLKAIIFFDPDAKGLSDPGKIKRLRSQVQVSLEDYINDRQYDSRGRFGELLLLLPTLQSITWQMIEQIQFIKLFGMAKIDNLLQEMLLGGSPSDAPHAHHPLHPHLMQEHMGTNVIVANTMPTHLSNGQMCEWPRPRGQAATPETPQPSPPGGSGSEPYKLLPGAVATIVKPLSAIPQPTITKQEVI
In short: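 Double-stranded oligonucleotides of ~60 nt, representing ~44,000 test sequences in quadruplicate, made up a custom Agilent SurePrint G3 4x180k array. Nuclear extracts from COS-7 cells transiently transfected by CaPO4 with a human HNF4α isoform expression vector were applied, and bound HNF4α was imaged at 2-µm resolution on an Agilent G2565CA scanner. Binding signal refers to the background-corrected, normalized gProcessedSignal output of Agilent software.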
“TTTCATCTTCTTAGCCTTTGAACCCCACACGCCTAGGGAGATTAGAGTATCGGTCGA” gave a binding signal of 4.78 log2 normalized intensity. Sequence “TCACAGGTTCCAGCATGGACTTCACAGCCTGCCTAGGGAGATTAGAGTATCGGTCGA” has a binding signal of -0.535 log2 normalized intensity. With “TCTTTGATTAGGAAAGGGAACTCCCTGACCGCCTAGGGAGATTAGAGTATCGGTCGA” the binding signal was -0.639 log2 normalized intensity. With “TCCAGGCTTGTCCTTTTGACCACAGTTATCGCCTAGGGAGATTAGAGTATCGGTCGA” the binding signal was 2.33 log2 normalized intensity. With “TCAGCCTTCTCCGCGGCGGGCCCTCGACCTGCCTAGGGAGATTAGAGTATCGGTCGA” the binding signal was -0.582 log2 normalized intensity. Sequence “TCAGGAGCCCCACAGAGCAAAGGTCATGCAGCCTAGGGAGATTAGAGTATCGGTCGA” has a binding signal of 5.38 log2 normalized intensity. For “GAATAATCCCCTCCTGGACTTTGGTCTCATGCCTAGGGAGATTAGAGTATCGGTCGA”, the binding signal was 7.15 log2 normalized intensity. Work on “CAATTAGAGCAAAGGTTACTGCAGAGAAGAGCCTAGGGAGATTAGAGTATCGGTCGA” yielded a binding signal of 1.54 log2 normalized intensity. With “TGTCACACTGGCCTTTGCCCTCGCTGGCGGGCCTAGGGAGATTAGAGTATCGGTCGA” the binding signal was 4.25 log2 normalized intensity. “GATGATCATGGCTCACTGCACCTTGACCTCGCCTAGGGAGATTAGAGTATCGGTCGA” was tested, and the binding signal was 7.34 log2 normalized intensity. Work on “TAATTCTTCTTTGAAAGTTTGGTGGACTTTGCCTAGGGAGATTAGAGTATCGGTCGA” yielded a binding signal of 6.32 log2 normalized intensity. Work on “CTGCCAAAGTTCAGCCTTGGGGCCATTCCAGCCTAGGGAGATTAGAGTATCGGTCGA” yielded a binding signal of 0.325 log2 normalized intensity. “AAAGGTCATTTCTGCTTGCAACCAAAGGAGGCCTAGGGAGATTAGAGTATCGGTCGA” showed a binding signal of 1.52 log2 normalized intensity. Sequence “AGGAGGCACTGATAAGCGTATTTCAACCTTGCCTAGGGAGATTAGAGTATCGGTCGA” has a binding signal of 0.384 log2 normalized intensity. For “CTGGTGTGCTTTCTGTCCTCTCAAAGTCCAGCCTAGGGAGATTAGAGTATCGGTCGA”, the binding signal was 3.7 log2 normalized intensity. For “ATTTTCTCATCCCAGGGATAATGATAAAGAGCCTAGGGAGATTAGAGTATCGGTCGA”, the binding signal was -0.184 log2 normalized intensity. “GGAGAGCTAGTAAGGAGCTGAGTCATAGTGGCCTAGGGAGATTAGAGTATCGGTCGA” was tested, and the binding signal was -0.825 log2 normalized intensity. In the case of “ATGGTGGAGGGTCTTGCTTTGATGTTGATGGCCTAGGGAGATTAGAGTATCGGTCGA”, the binding signal is reported as 1.58 log2 normalized intensity. Work on “ACAGATGTAGACATTGGAATGCGGGCTCCAGCCTAGGGAGATTAGAGTATCGGTCGA” yielded a binding signal of -0.394 log2 normalized intensity. “ATTTGACCCTTGGCCAGGTGCAGTGGCTCAGCCTAGGGAGATTAGAGTATCGGTCGA” showed a binding signal of 2.99 log2 normalized intensity. “AAGCAGAAGCTGCACACATGTCAAAGGTCAGCCTAGGGAGATTAGAGTATCGGTCGA” gave a binding signal of 6.19 log2 normalized intensity. “AAAACATATTTGCATAATGGAGCAAAGGTCGCCTAGGGAGATTAGAGTATCGGTCGA” gave a binding signal of 5.4 log2 normalized intensity. For “AAAGACTTGCTCATTGATGAGTGACCTTTGGCCTAGGGAGATTAGAGTATCGGTCGA”, the binding signal was 6.15 log2 normalized intensity. In the case of “CACCAGAAAAATGTACATGTGCAAAAGCACGCCTAGGGAGATTAGAGTATCGGTCGA”, the binding signal is reported as 0.628 log2 normalized intensity.

— PMC10726135, “HNF4α isoforms regulate the circadian balance between carbohydrate and lipid metabolism in the liver”
